The list is not random: actives were taken first. Their share in the collection is about 0.52%.
Sa growth 42C = blocks Staphylococcus aureus growth; AID 720641; relative growth, % (no concentration beside the values); S. aureus RN4220 growth, OD600, 20 h, 42 °C; active compounds read low; 170,000 compounds, 0.53% hits;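 active means relative growth at most 50% at the other temperature and 20+ points below 30 °C, or under 10% at both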
S aureus helic = blocks Staphylococcus aureus DNA helicase. purified S. aureus helicase, fluorescence unwinding assay. inhibition, % (concentration not given with the values). 120,000 compounds, 0.05% hits. AID 485395; in the data active means inhibition above about 25%, passing the limit was not always enough;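 further: 0% = mean of negative control wells and 100% = mean of positive control wells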
* = called active by the depositor.

For O=C(COC(=O)CC1CCCC1)Nc1nnc(-c2ccccc2)o1 the results were Sa growth 42C 21.3 and S aureus helic 2.0.
For CC(C)(C)c1csc(NC(=O)CSC2=NCCS2)n1 the results were Sa growth 42C 87.5 and S aureus helic -3.0.
`C/C(=N\OCc1nc(-c2cccc(Cl)c2)no1)c1ccc(Cl)cc1` gave Sa growth 42C 101.1 and S aureus helic -7.0.
For COC(=O)C1Cc2ccccc2CN1 (stereo not drawn) the results were Sa growth 42C 98.0 and S aureus helic 8.0.
Screening COc1cc(OC)cc(-n2c(=O)c3ccccc3n(Cc3cc(=O)n4ccccc4n3)c2=O)c1 returned Sa growth 42C 85.0 and S aureus helic 2.0.
Screening CCCSc1nc2c([nH]c3ccccc32)c(=O)n1-c1ccccc1 returned S aureus helic -5.0.
For COCCN1C(=O)c2ccccc2C(C(=O)NCC2CCCO2)C1c1cccs1 (stereo not drawn) the results were Sa growth 42C 103.3 and S aureus helic -14.0.
Screening CC(OC(=O)c1ccccc1OC(F)F)C(=O)N1CCCc2ccccc21 (stereo not drawn) returned Sa growth 42C 97.6 and S aureus helic 5.0.
For N#C/C(=C/c1ccc(-c2cc(C(=O)O)ccc2Cl)o1)C(=O)NCCc1c[nH]c2ccccc12 the results were Sa growth 42C 9.7* and S aureus helic 20.0.
For Cc1cc(NC(=O)c2ccccc2)nc2c1c(=O)oc1ccccc12 the results were S aureus helic -5.0.
Screening O=C(COC(=O)C1(c2ccccc2)CC1)Nc1nnc(-c2ccccc2)o1 returned Sa growth 42C -0.5* and S aureus helic 13.0.
For CCc1c(C)sc2c1CCN(Cc1ccccc1)C2c1ccccc1 (stereo not drawn) the results were Sa growth 42C -1.1*.
COc1ccc(-c2ccnc(SC)n2)cc1 was read as Sa growth 42C 128.9.
O=C(NCC1CCCO1)c1ccc(NC(=O)c2ncn[nH]2)cc1 (stereo not drawn) was read as Sa growth 42C 111.5 and S aureus helic 5.0.
`O=C1CC(c2nc3ccccc3[nH]2)CN1c1cccc2ccccc12` (stereo not drawn) gave Sa growth 42C 88.8 and S aureus helic 10.0.
For Cn1c(CNc2ccc(C(=O)O)cc2)nc2ccccc21 the results were Sa growth 42C 106.5 and S aureus helic 3.0.
Screening CCCc1cc(O)c2c(C)cc(=O)oc2c1 returned Sa growth 42C 5.2* and S aureus helic 5.0.
For O=C(OCC(=O)c1cc(Cl)ccc1Cl)c1cccc(O)c1 the results were Sa growth 42C 77.3 and S aureus helic 17.0.
O=C1C=CC(=O)N1CCc1ccccc1 was read as Sa growth 42C 19.0 and S aureus helic 17.0.
COc1cc(C(=O)Oc2cc(C)cc(C)c2)cc(OC)c1OC was read as Sa growth 42C 103.3.
For O=C(CSc1ccc(Cl)cc1)c1ccc[nH]1 the results were Sa growth 42C 113.0 and S aureus helic 11.0.
CC(C)CN(CC(C)C)Cn1nc(-c2ccc3c(c2)OCO3)oc1=S was read as Sa growth 42C 69.6 and S aureus helic -11.0.
For O=C(O)c1nccnc1C(=O)N1CCN(C(c2ccccc2)c2ccccc2)CC1 the results were Sa growth 42C 107.6 and S aureus helic -4.0.
CCCCNc1ccc(C(F)(F)F)cc1N was read as Sa growth 42C 77.0 and S aureus helic 7.0.
For Cc1csc(C2C(N)=NC(S)=C(C#N)C23CCCCC3)n1 (stereo not drawn) the results were Sa growth 42C 81.5 and S aureus helic -4.0.
For S=c1nc(-c2cccs2)cn[nH]1 the results were Sa growth 42C 38.5* and S aureus helic -2.0.
Screening COc1cccc(OC)c1C(=O)N[C@@H]1C(=O)N2[C@@H]1SC(C)(C)[C@@H]2C(=O)O returned Sa growth 42C -0.7*.
For CCOc1cc(C)c(Cl)cc1S(=O)(=O)N1CCN(CC)CC1 the results were Sa growth 42C 105.1 and S aureus helic -14.0.
`COCCN(Cc1c(-c2cccs2)n(C)c2ccccc12)C(=O)Nc1ccccc1` gave Sa growth 42C 90.7 and S aureus helic 14.0.
Screening O=C(O)/C=C/C(=O)c1ccc(C2CCCCC2)cc1 returned Sa growth 42C -0.9*.
For O=C(N/N=C/C1=C(Sc2nc3ccccc3o2)CCCC1)c1ccncc1 the results were Sa growth 42C 73.3 and S aureus helic 17.0.
Screening Cc1ccc(-c2ccc(CCC(=O)O)o2)cc1 returned Sa growth 42C -1.4* and S aureus helic 14.0.
For O=C(O)CCn1cnc2ccccc21 the results were Sa growth 42C 94.0 and S aureus helic -32.0.
`CC(=O)Oc1ccc(C)cc1-n1nc2ccccc2n1` gave Sa growth 42C 45.9* and S aureus helic 0.0.
O=C1C=CC(=O)N1CCc1ccc(Cl)cc1 was read as Sa growth 42C 9.7* and S aureus helic -17.0.
Screening CCOC(=O)c1ccc(NC(=O)c2nc(S(=O)(=O)Cc3ccccc3)ncc2Cl)cc1 returned Sa growth 42C 99.7.
Screening COc1ccc(-c2csc(NC(=O)C3CCCCC3)n2)cc1 returned Sa growth 42C 120.7 and S aureus helic 6.0.
`CC1=CC(=O)C=C(C)C1=NS(=O)(=O)c1ccccc1` gave Sa growth 42C -0.4* and S aureus helic 18.0.
`COc1ccc(C2=Nn3c(nc4sc5c(c4c3=O)CCCC5)SC2)cc1` gave Sa growth 42C 103.1.
CCCn1c(=O)n(C)c(=O)c2c(SC(C(=O)NC(=O)NC)c3ccccc3)nc(CC(C)C)nc21 (stereo not drawn) was read as Sa growth 42C 106.2 and S aureus helic 12.0.
COc1ccc(-c2cc(=NC(CC(C)C)C(=O)O)c3cc(C)ccc3o2)cc1 (stereo not drawn) was read as Sa growth 42C 92.3 and S aureus helic 7.0.
Screening O=S(=O)(c1ccc(Cl)cc1)C(F)(F)F returned Sa growth 42C 96.7 and S aureus helic -1.0.
For Cc1c(CC#N)ccc2ccccc12 the results were Sa growth 42C 98.5.
`Cc1c(Sc2ccc(Cl)cc2)cnn1C(=O)NC(C)C` gave Sa growth 42C 99.3.
For Cc1cc(C)n2nc(C)cc2n1 the results were Sa growth 42C 81.7 and S aureus helic -11.0.
`Cc1[nH]c2ccc(C(=O)NC3CC3)cc2c1C` gave Sa growth 42C 114.9 and S aureus helic 2.0.
For Cc1ccccc1OCCn1cc(/C=C(\C#N)C(=O)NC2CC2)c2ccccc21 the results were Sa growth 42C 112.4 and S aureus helic 17.0.
`O=c1c2ccccc2nnn1CSc1nnc(Cc2cccs2)n1C1CCCCC1` gave Sa growth 42C 112.1 and S aureus helic -15.0.
For Cn1nc(-c2ccc(F)cc2)nc2c(=O)n(C)c(=O)nc1-2 the results were Sa growth 42C 0.2* and S aureus helic -132.0.
`CS(=O)(=O)c1ccc([C@@H](O)[C@@H](CO)NC(=O)C(Cl)Cl)cc1` gave Sa growth 42C 13.9.
c1ccc(-c2cn3c(nc4ccccc43)s2)cc1 was read as S aureus helic -21.0.
For c1ccc(-c2c(-c3ccccc3)n(Cc3ccco3)c3ncnc(NCCCn4ccnc4)c23)cc1 the results were Sa growth 42C 0.1* and S aureus helic -19.0.
CN1C(=O)CC(=O)N(C)c2cc(S(=O)(=O)N(C)Cc3ccccc3)ccc21 was read as Sa growth 42C -1.7*.
Cn1c(=O)[nH]c(=O)c2c1nc(Br)n2CC(O)COc1ccc(Cl)cc1Cl (stereo not drawn) was read as Sa growth 42C 115.8 and S aureus helic -2.0.

Screens from PubChem BioAssay.
